Sampled rows, rich in hits. Any-hit rate of the full collection: about 0.82%.
VHR inh abs = inhibitors of human VHR1 phosphatase (DUSP3); P51452; recombinant VHR phosphatase, pNPP absorbance; inhibition, % at 13.3 µM; hit rate 0.52% among 290,000; AID 1654; in the data active = inhibition above about 50%
PrPC TRFRET = inhibitors of human cell surface prion protein PrPC | TR-FRET read-out | inhibition, % at 13.8 µM | hit rate 0.43% among 370,000 | AID 720596; in the data active = inhibition above about 24%
TcdB GH inh = inhibitors of Clostridioides difficile toxin B glycohydrolase. P18177. TcdB glycohydrolase enzymatic assay, plate reader. inhibition, % at 9.99 µM. hit rate 0.24% among 350,000. AID 652162; in the data active = inhibition above about 10%
Large screens that a line does not name were inactive.

COc1ccc(S(=O)(=O)N(C)C[C@@H]2Oc3ccc(NC(=O)Cc4cn(C)c5ccccc45)cc3CC(=O)N([C@@H](C)CO)C[C@H]2C)cc1	none (no result: VHR inh abs, PrPC TRFRET)
CO[C@H]1CN(C)C(=O)c2cc(NC(C)=O)ccc2OC[C@@H](C)N(Cc2ccccc2C(=O)O)C[C@H]1C	none (no result: VHR inh abs, PrPC TRFRET)
Cc1ccc(S(=O)(=O)N(C)C[C@@H]2OCCCC[C@H](C)Oc3ccc(NC(=O)Cc4ccccc4)cc3C(=O)N([C@H](C)CO)C[C@@H]2C)cc1	none (no result: VHR inh abs, PrPC TRFRET)
O=C(C[C@H]1C=C[C@@H](NC(=O)Nc2ccc(F)cc2)[C@@H](CO)O1)NCCN1CCCC1	none (no result: VHR inh abs, PrPC TRFRET)
Oc1ccccc1-c1cnc2cccnn12	TcdB GH inh 47 (no result: VHR inh abs)
CCCC(=O)N1CCC2(CC1)CN(C(=O)C1CC1)[C@@H](CO)c1[nH]c3cc(OC)ccc3c12	none (no result: VHR inh abs, PrPC TRFRET)
Cc1ccc(O)c(C(=O)c2cnc3c(c2)CN(C)C(=O)N3)c1	none (no result: TcdB GH inh)
O=C(Cc1ccccc1)N1CC(=O)N2[C@H](C1)[C@H](c1ccc(C3=CCCC3)cc1)[C@@H]2CO	none (no result: VHR inh abs, PrPC TRFRET)
N#C/C(=C\c1ccc([N+](=O)[O-])o1)c1nc2ccccc2[nH]1	VHR inh abs 52
COc1ccc(NS(=O)(=O)c2cccc3nsnc23)cc1OC	VHR inh abs 51 (no result: TcdB GH inh)
Cc1ccc(NC(=S)NC(=O)CC2CC(C)(C)OC2=O)cc1 (configuration not stated)	VHR inh abs 58
COc1cc(C2c3cc4c(cc3CC3COC(=O)C32)OCO4)cc(OC)c1O (configuration not stated)	none (no result: VHR inh abs)
Cc1c(Cl)cccc1-c1ccc(/C=N/n2cnnc2)o1	VHR inh abs 59 (no result: TcdB GH inh)
Cc1cc2cc(C#N)c(NCCNC(=S)NCCCN3CCOCC3)nc2cc1C	VHR inh abs 60
Cc1ccc(NC2CCCN(C(=O)CCCN3CCCCC3=O)C2)cc1C (configuration not stated)	none
C[C@H](CO)N1C[C@H](C)[C@H](CN(C)C(=O)Cc2ccccn2)Oc2ncc(-c3ccccc3)cc2C1=O	none (no result: VHR inh abs, PrPC TRFRET)
CCc1nnc(SCC(=O)Nc2ccc(N3CCOCC3)cc2)o1	none (no result: TcdB GH inh)
COC(=O)c1ccc(NC(=S)Nc2ccc(O)cc2)cc1	TcdB GH inh 10
O=C(N[C@@H]1CC[C@@H](CCNS(=O)(=O)c2ccccc2)O[C@@H]1CO)c1cccc(F)c1	none (no result: VHR inh abs, PrPC TRFRET)
CCC(C)(C)NC(=O)c1sccc1Oc1ccc(F)cc1[N+](=O)[O-]	VHR inh abs 51
CCN(CC(=O)Nc1ccc(NC(C)=O)cc1)C(=O)C(c1ccccc1)c1ccccc1	VHR inh abs 51
COc1ccc(S(=O)(=O)Cc2ccc(C(=O)NCCc3ccc(S(N)(=O)=O)cc3)o2)cc1	none
CN(C)CCNC(=O)c1sc2nc(-c3ccccc3)cc(C(F)(F)F)c2c1N	none
CCCCn1c(N)c(N(CC)C(=O)c2ccccc2C)c(=O)[nH]c1=O	VHR inh abs 52
CCCNC(=O)C[C@@H]1CC[C@H]2[C@@H](COC[C@H](O)CN2C(=O)Nc2cccc(Cl)c2)O1	none (no result: VHR inh abs, PrPC TRFRET)
C[C@@H]1CN([C@H](C)CO)C(=O)c2cc(NC(=O)Cc3ccccc3)ccc2O[C@@H]1CN(C)C(=O)Nc1ccc(F)cc1	none (no result: VHR inh abs, PrPC TRFRET)
CO[C@@H]1CN(C)C(=O)c2ccc(NC(=O)Nc3ccccc3)cc2OC[C@@H](C)NC[C@@H]1C	none (no result: VHR inh abs, PrPC TRFRET)
CC(C)NC(=O)N(C)C[C@@H]1OCCCC[C@@H](C)Oc2ccc(NC(=O)Nc3cccc4ccccc34)cc2C(=O)N([C@@H](C)CO)C[C@@H]1C	none (no result: VHR inh abs, PrPC TRFRET)
COC(=O)C1=C(c2ccc3ccccc3c2)C[C@@H]2CC[C@H]1N2C	none (no result: VHR inh abs)
Cc1ccc(Cn2nnc3c(=O)[nH]c(C4CCCN(S(=O)(=O)c5ccccc5)C4)nc32)cc1 (configuration not stated)	VHR inh abs 50.9
COc1ccc(NC(=O)Nc2cccc3c2O[C@@H](CN(C)C(=O)Nc2ccccc2)[C@H](C)CN([C@@H](C)CO)C3=O)cc1	none (no result: VHR inh abs, PrPC TRFRET)
COc1ccc(-c2cc(C(F)(F)F)c3c(N)c(C(=O)NCCSC)sc3n2)cc1	VHR inh abs 54
Cc1noc(C)c1S(=O)(=O)Nc1ccc2c(c1)C(=O)N([C@@H](C)CO)C[C@@H](C)[C@H](CN(C)C)OCCCC[C@@H](C)O2	none (no result: VHR inh abs, PrPC TRFRET)
CCNC(=O)C[C@H]1CC[C@H]2[C@H](COc3ccc(NC(C)=O)cc3C(=O)N2C)O1	TcdB GH inh 11 (no result: VHR inh abs, PrPC TRFRET)
CNC(=S)N/N=C(\C)c1ccccc1	none
O=C(COc1ccc(/C=N/NC(=O)c2ccncc2)cc1)Nc1ccc([N+](=O)[O-])cc1	none
Cc1cc(C)c(S(=O)(=O)N2CCCCC2C(=O)O)c(C)c1 (configuration not stated)	TcdB GH inh 13
CC=Cc1ccc2n(c1=O)C[C@@H]1[C@@H](CO)[C@H](C(=O)NC3CCC3)N(Cc3ccncc3)[C@H]21 (mixture of isomers)	none (no result: VHR inh abs, PrPC TRFRET)
C=CCc1ccc(O)c(-c2ccc(O)c(CC=C)c2)c1	TcdB GH inh 11
Cc1ccc(Cn2nnc3c(=O)[nH]c(C4CCCN(S(=O)(=O)c5ccccc5F)C4)nc32)cc1 (configuration not stated)	none
CCCC(=O)N1CC2(CN(C(=O)C3CCC3)C2)c2c(n(C)c3cc(OC)ccc23)[C@H]1CO	none (no result: VHR inh abs, PrPC TRFRET)
O=C(Nc1ccn(Cc2c(F)c(F)c(F)c(F)c2F)n1)c1ccc(COc2ccccc2Cl)cc1	VHR inh abs 52 (no result: TcdB GH inh)
CNC[C@H]1Oc2c(NC(=O)Nc3ccc4c(c3)OCO4)cccc2C(=O)N([C@H](C)CO)C[C@H]1C	none (no result: VHR inh abs, PrPC TRFRET)
CCOc1ccc(N2CC(C(=O)Nc3ccc(S(=O)(=O)N4CCCC4)cc3)CC2=O)cc1 (configuration not stated)	VHR inh abs 55
CN=C(Nc1ccc(C)c(C)c1)SC1CC(=O)N(c2ccc(OC)cc2)C1=O (configuration not stated)	none
O=C(N[C@H]1CC[C@@H](CCn2cc(-c3ccccc3)nn2)O[C@@H]1CO)c1ccccc1F	none (no result: VHR inh abs, PrPC TRFRET)
COCC#Cc1ccc2c(c1)O[C@H](CN(C)C(=O)NC(C)C)[C@H](C)CN([C@@H](C)CO)S2(=O)=O	none (no result: VHR inh abs, PrPC TRFRET)
CCN(CC)S(=O)(=O)c1cc(C(=O)Nc2cccnc2Cl)ccc1Cl	TcdB GH inh 11
Cc1cccc(-c2nc3c(c(SCC(=O)N4CCOCC4)n2)COC(C)(C)C3)c1	VHR inh abs 60
CN(C)C1C(=O)C(C(N)=O)=C(O)C2(O)C(=O)C3=C(O)c4c(O)cccc4C(C)(O)C3CC12 (configuration not stated)	none (no result: PrPC TRFRET, TcdB GH inh)
CC(=O)c1ccc(NC(=O)CSc2nc(C3CC3)nc3ccccc23)cc1	none
Cc1ccnc(NS(=O)(=O)c2ccc(NC(=O)COc3ccccc3)cc2)n1	none
COc1cc(NC(=O)CSc2nc3[nH]ncc3c(=O)n2-c2ccccc2C)cc(OC)c1OC	TcdB GH inh 18
COc1ccc(NC(=O)Nc2ccc3c(c2)C(=O)N([C@@H](C)CO)C[C@H](C)[C@@H](CN(C)Cc2ccncc2)OCCCC[C@H](C)O3)cc1	none (no result: VHR inh abs, PrPC TRFRET)
CCSc1nnc(NC(=O)C2(C)Cc3ccccc3C(=O)O2)s1 (configuration not stated)	none (no result: TcdB GH inh)
CCNC(=O)C[C@@H]1CC[C@@H]2[C@H](COc3ccc(NC(=O)c4ccc5c(c4)OCO5)cc3C(=O)N2C)O1	none (no result: VHR inh abs, PrPC TRFRET)
Cc1onc(-c2ccccc2Cl)c1C(=O)Nc1ccc2c(c1)OCO2	VHR inh abs 51 (no result: TcdB GH inh)
COCCNC(=O)C[C@H]1CC[C@H]2[C@H](COc3ccc(NC(=O)C4CCCC4)cc3C(=O)N2C)O1	none (no result: VHR inh abs, PrPC TRFRET)
CCC(=O)c1ccc(OCC(=O)Nc2ccc(S(=O)(=O)Nc3cc(C)nc(C)n3)cc2)cc1	none (no result: VHR inh abs)
O=C(NNC(=O)c1cc2cc(Br)ccc2oc1=O)c1ccc(O)cc1O	VHR inh abs 60 (no result: TcdB GH inh)
CC(C)(C)NC(=O)CN(C(=O)CCC(=O)Nc1nccs1)c1ccc(F)c(Cl)c1	VHR inh abs 53
COc1ccc(NC(=O)N2CC[C@@H]3[C@@H](CO)N(C)c4ccc(-c5ccccc5F)cc4[C@@H]32)cc1	none (no result: VHR inh abs, PrPC TRFRET)
c1ccc(-c2cc(-c3ccccc3)[n+](-c3ccccc3)c(-c3ccccc3)c2)cc1	none
CC(C(=O)OCC(=O)c1ccccc1)N1C(=O)C2C3CCC(C3)C2C1=O (configuration not stated)	VHR inh abs 54
CCn1c(=O)cc(SCC(=O)NCc2cccnc2)c2ccccc21	none (no result: TcdB GH inh)
O=C(Nc1ccc(F)cc1)N1CC(=O)N2[C@H](CO)[C@H](c3ccc(C#Cc4ccc(F)cc4)cc3)[C@@H]2C1	none (no result: VHR inh abs, PrPC TRFRET)
